Active and inactive are the calls of the source. The calls were made as follows: active = hit-call score of the fitted dose curve at least 0.9, where 1 is the maximum; inactive = score below 0.9.
experiment: CCTE_Shafer_MEA_acute_interburst_interval_mean: CCTE's Neural Acute Assay for Mean Interburst Interval, Shafer Lab (AID 2284016);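 also: percent change of mean interburst interval versus each well's own pre-dose baseline; curves fitted for decrease in interburst interval relative to DMSO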
Method in brief: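 Rat primary cortical neurons on 48-well MEAs at DIV 13 or 15 were exposed acutely to 0.03-40 uM. Spikes detected at 8x rms noise, 37 C. Mean interburst interval from 40 min recordings expressed as percent change from 40 min pre-treatment baseline.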

| SMILES | outcome | AC50 |
| --- | --- | --- |
| CC[C@H](C)C(=O)O[C@H]1C[C@H](O)C=C2C=C[C@H](C)[C@H](CC[C@@H](O)C[C@@H](O)CC(=O)O)[C@H]21 | inactive |  |
| CCCCCCCC1CCC(=O)O1 (stereo unspecified) | inactive |  |
| OCc1ccccc1 | inactive |  |
| CC(C)C(=O)Nc1ccc([N+](=O)[O-])c(C(F)(F)F)c1 |  | 30.8 µM (active) |
| CCCc1ccccc1 | inactive |  |
| CCCCC(CC)C(=O)OCCOCCOCCOC(=O)C(CC)CCCC (stereo unspecified) | inactive |  |
| CCc1ccc(O)c(C(C)(C)C)c1 | inactive |  |
| c1ccc(C(O[C@@H]2CCCN(CCc3ccc4c(c3)OCO4)C2)c2ccccc2)cc1 |  | 4.15 µM (active) |
| COc1cc2c(c(OC)c1OC)-c1ccc(OC)c(=O)cc1[C@@H](NC(C)=O)CC2 | inactive |  |
| OC(CCl)CCl | inactive |  |
| C=CCc1cc(S(=O)(=O)c2ccc(O)c(CC=C)c2)ccc1O | inactive |  |
| O=S(=O)(O)c1ccc(N=Nc2c(O)ccc3cc(S(=O)(=O)O)ccc23)cc1 | inactive |  |
| Cn1c(=O)c2[nH]cnc2n(C)c1=O | inactive |  |
| COc1cc(C(C)C)c2c(c1)S(=O)(=O)N(COc1cc(=O)n3cccc(OCCN4CCCCC4)c3n1)C2=O | inactive |  |
| COCc1nnc(-c2ccc[n+]([O-])c2)n1-c1c(Cl)c(Cl)cc2[nH]c(=O)c(=O)[nH]c12 |  | 30 µM (active) |
| CCCCCCCC/C=C\CCCCCCCC(=O)OC[C@@H](O)[C@H]1OC[C@H](O)[C@H]1O | inactive |  |
| c1ccc2cc3ccccc3cc2c1 | inactive |  |
| Cc1ncc([C@@H](CCCCCCc2ccc3c(n2)NCCC3)CC(=O)O)cn1 | inactive |  |

experiment: CCTE_Shafer_MEA_acute_burst_percentage_mean: CCTE's Neural Acute Assay for Percentage of Spikes in a Burst, Shafer Lab (AID 2284017);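 as to AC50: curve fitted for loss of signal so potency reflects decreased burst percentage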
Method in brief: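 Primary rat cortical neurons on 48-well MEA plates, treated on DIV 13 or 15 at 0.03-40 uM. Spikes detected at 8x rms noise at 37C; percent change from 40-min baseline to 40-min post-dose recording, fitted versus DMSO.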

| SMILES | outcome | AC50 |
| --- | --- | --- |
| CC[C@H](C)C(=O)O[C@H]1C[C@H](O)C=C2C=C[C@H](C)[C@H](CC[C@@H](O)C[C@@H](O)CC(=O)O)[C@H]21 | inactive |  |
| CCCCCCCC1CCC(=O)O1 (stereo unspecified) |  | 20 µM (active) |
| OCc1ccccc1 | inactive |  |
| CC(C)C(=O)Nc1ccc([N+](=O)[O-])c(C(F)(F)F)c1 |  | 6.55 µM (active) |
| CCCc1ccccc1 | inactive |  |
| CCCCC(CC)C(=O)OCCOCCOCCOC(=O)C(CC)CCCC (stereo unspecified) | inactive |  |
| CCc1ccc(O)c(C(C)(C)C)c1 |  | 2.12 µM (active) |
| c1ccc(C(O[C@@H]2CCCN(CCc3ccc4c(c3)OCO4)C2)c2ccccc2)cc1 | inactive |  |
| COc1cc2c(c(OC)c1OC)-c1ccc(OC)c(=O)cc1[C@@H](NC(C)=O)CC2 | inactive |  |
| OC(CCl)CCl | inactive |  |
| C=CCc1cc(S(=O)(=O)c2ccc(O)c(CC=C)c2)ccc1O | inactive |  |
| O=S(=O)(O)c1ccc(N=Nc2c(O)ccc3cc(S(=O)(=O)O)ccc23)cc1 | inactive |  |
| Cn1c(=O)c2[nH]cnc2n(C)c1=O | inactive |  |
| COc1cc(C(C)C)c2c(c1)S(=O)(=O)N(COc1cc(=O)n3cccc(OCCN4CCCCC4)c3n1)C2=O | inactive |  |
| COCc1nnc(-c2ccc[n+]([O-])c2)n1-c1c(Cl)c(Cl)cc2[nH]c(=O)c(=O)[nH]c12 |  | 17.2 µM (active) |
| CCCCCCCC/C=C\CCCCCCCC(=O)OC[C@@H](O)[C@H]1OC[C@H](O)[C@H]1O | inactive |  |
| c1ccc2cc3ccccc3cc2c1 | inactive |  |
| Cc1ncc([C@@H](CCCCCCc2ccc3c(n2)NCCC3)CC(=O)O)cn1 | inactive |  |
